± gives the standard deviation of the averaged measurements. Over roughly 25,000 sequences, “ln(normalized median fluorescence intensity)” has its median near 8.9; the highest 2% begin near 10. The sample holds the highest values, similar sequences and a random draw of the others, so the mix is not that of the screen.
tested on: PfAP2-LT AP2 domain (GST-tagged); assay: gcPBM binding intensity (ln(normalized median fluorescence intensity)); higher = stronger DNA binding
Procedure, shortened: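 Binding intensity is the highest Masliner-normalised natural-log median intensity over replicate spots in either probe orientation. To obtain it, GST-tagged P. falciparum DNA-binding domains made in E. coli were incubated for 1 h on an Agilent 4 × 180k array of primer-extended double-stranded 36-bp intergenic genomic probes plus negative controls. Detection used Alexa488 anti-GST antibody with scanning at 488 nm.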

In order of rising “gcPBM binding intensity (ln)” value:
1. ATTTTTTATGGACAAAAGACCTCTGATGTAAATATA [CACACA_negctrl_site1081]  8.38 ± 0.4
2. TTAATATTTTGATGTGTACACATTAAAATAGTTTTA [CACACA_site5712]  8.46 ± 0.48
3. TGATAAGAAAAAGACTTTTCCTTCTTACTTTCTATG [CACACA_negctrl_site782]  8.55 ± 0.59
4. CATCACCTTTTTAAATGTACGCATAATACCAAAAAA [XGTACX_site1587]  8.6 ± 0.48
5. TTGTATATATTAAATTGTACTTATTTTTTGTATATA [XGTACX_site3251]  8.64 ± 0.54
6. ACATGAAGATATTTTTGTCCGTACAAATTCATATGA [XGTACX_site1837]  8.66 ± 0.23
7. AAGGTATTTATAACTACACACTTATTTATAACCTAA [CACACA_site6194]  8.7 ± 0.43
8. ATATGAAGTATCGAATTAAGGGCAACAAATAAATTA [CACACA_negctrl_site1116]  8.76 ± 0.57
9. TTATATTATATATATGTGCACATTTTTAAACTTGGA  8.77 ± 0.47
10. ATATAACTTTTAAAAGCATGCAAATATTTACTCAAT [TGCATGCA_site396]  8.78 ± 0.45
11. GAGCCCAAAAAATTAGGTACGTATAAAGAGGTATTT [XGTACX_site5348]  8.8 ± 0.54
12. GTGGAAAAAAATAATTGTACACAATAATAAATATAT [XGTACX_site2414]  8.87 ± 0.45
13. ATTATATAAGTACACAAACAAGTATGAGATTCAAAA [GTGCAC_negctrl_site119]  8.88 ± 0.5
14. TATAACAATTTTTATGCATGCGACTATAATATTTTT [TGCATGCA_site508]  8.92 ± 0.42
15. CTGAGGAAGCTAATTACACACATGCATATTTTTTTT [CACACA_site2177]  9.08 ± 0.28
16. GTTTGAATGGCGCACTGTACACATATATACATATAG [XGTACX_site8619]  9.13 ± 0.26
17. ACCCTATAGGTAACTACACACCGCATATTGTTTACT [CACACA_site7436]  9.15 ± 0.34
18. TTATATTAAACAAACACACACATATAAATATAAATA [CACACA_site7174]  9.23 ± 0.3
19. TTTAAACAAGGATCCACACACCCCAAAAAAAAAAGA [CACACA_site680]  9.26 ± 0.4
20. ATATATTATATGTACACACACATATAAGGGATTATA [CACACA_site5]  9.28 ± 0.4
21. TGTATATATTTGTGCACACCAAAGTTTGATTTTATT [CACACA_site1860]  9.3 ± 0.42
22. AGCACACCCACAAAAACACACACAAAGGTGTTCTTA [CACACA_site8355]  9.39 ± 0.42
23. TTTGTTGACGGACACACACACATACAGATATATATA [CACACA_site5292]  9.4 ± 0.27
24. TTCTATTCACATTTTACACACGTCCATCGCATTTTA [CACACA_site3453]  9.44 ± 0.46
25. TTATATTAAACAAACACACACATATATATATATATA [CACACA_site2382]  9.54 ± 0.49
26. ACAAACAAAGAAAGAACACACATACACAAGATACCT [CACACA_site7353]  9.54 ± 0.26
27. AAAAAAATAAAACACACACACAAAAAAATAAAAATA [CACACA_site465]  9.56 ± 0.3
28. GTTTATATTAAACAAACACACACATATATATATATA [CACACA_site8749]  9.57 ± 0.18
29. AAAAAAAAAAAAAACACACACATACACCCAAAAATG [CACACA_site4223]  9.66 ± 0.24
30. GAATATTAAACAAACACACACACATATATTTATATA [CACACA_site7563]  9.73 ± 0.27
31. AATGTACCCACACCCACACACAAACAAATATATATA [CACACA_site2751]  9.74 ± 0.29
32. AAAAATAAAAAAATGACACACATATATATATATATA [CACACA_site2307]  9.85 ± 0.11
33. CACAGACACGGACACACACACATATATAATATATAT [CACACA_site4495]  9.87 ± 0.42
34. CATACATACAGACACACACACATATTTATATTTATA [CACACA_site6172]  9.9 ± 0.41
35. TGCAACAAAATAAACACACACACACTAACACAAAAA [CACACA_site7567]  9.98 ± 0.33
36. CCCACAGACGGACACACACACACACCGACACATATA [CACACA_site4356]  10 ± 0.26
37. GTGTAATGCTTATCGGTGCATATATATATATATATA  10.13 ± 0.021
38. GAATATTAAACAAACACACACACATATATATATATA [CACACA_site3382]  10.1 ± 0.2
39. AATGTACACCCACCCACACACAAACAAATATATATA [CACACA_site5521]  10.1 ± 0.4
40. ATATTAAACAAACACACACACATATATATATATATA [CACACA_site3383]  10.2 ± 0.35
41. CACAAACAAAAACACACACACACACCCACAAAAATG [CACACA_site2429]  10.2 ± 0.34
42. AAAAAAAAAAAACACACACACACACCCACAAAATAT [CACACA_site1447]  10.31 ± 0.028
43. GTAAAAAAAGAGCACACACACAAAAACACCCACAAA [CACACA_site1292]  10.3 ± 0.23
44. TGCAACAAAATAAACACACACACACCCCCACAAAAA [CACACA_site3388]  10.36 ± 0.057
45. AGCACAGACGGACACACACACATATATATATATATA [CACACA_site4341]  10.37 ± 0.085
46. CCCACAGACGGACACACACACATATATATATATATA [CACACA_site4351]  10.4 ± 0.22
